Among all 52,000 compounds or so, about 4,300 (8.3%) were called active. The entries come from a sample that favours actives as a whole. Unmarked numbers belong to inactive results. Cut-off read from the data, not from the text of the source: active = survival mostly below about 52% (no sharp cut-off); inactive = mostly above about 56%.
System: DeltatarO mutant
Test: S. aureus survival, RN4220 and DeltatarO strains – OD600, teichoic acid synthesis inhibitors, primary screen (AID 463173)
Conditions: S. aureus RN4220 wild type/DeltatarO growth, OD600, 18 h, hits give low values, screened at 18.75 µg/mL (by protocol)

SMILES | survival
COc1ccc(CCNC(=O)c2cc3c(s2)-c2ccccc2OC3)cc1OC | 49%
O=C(Nc1ccc(F)cc1)c1ccc(Cn2nc(N3CCN(c4ccccc4)CC3)ccc2=O)o1 | 82%
Cc1ccc(OCCCCn2nnc3sc4c(c3c2=O)CCC(C)C4)cc1 (stereo not drawn) | 56%
Cc1ccc2c(c1)c(N1CCCC1=O)c(C(=O)Nc1ccc(F)cc1F)n2C | 71%
COc1ccccc1C(=O)N1CCC(c2noc(-c3ccc(S(=O)(=O)N4CCCC4)cc3)n2)CC1 | 98%
Cc1c(NC(=O)c2cc(-c3ccc(F)cc3)on2)c(=O)n(-c2ccccc2)n1C | 72%
Cc1ccc(CNC(=O)CSC2=Nc3ccccc3C3=NC(C)C(=O)N23)cc1 (stereo not drawn) | 71%
Cc1cccc(CN2CCC(CNC(=O)Cn3ncc4c([nH]c5ccc(C)cc54)c3=O)CC2)c1 | 120%
O=C(Nc1c2c(nn1-c1ccc(Cl)cc1)CS(=O)(=O)C2)c1ccc(Br)cc1 | 52% (active)
Cc1ccc(CNC(=O)C(=O)NCC(c2ccc3c(c2)OCO3)N2CCOCC2)cc1 (stereo not drawn) | 64%
Cc1nn(C(=O)c2cccc([N+](=O)[O-])c2C)c(C)c1S(=O)(=O)N1CCCCCC1 | -2% (active)
Cc1ccc(NC(=O)Cn2ccn(-c3ccccc3)c(=O)c2=O)cc1 | 56% (active)
CC(C(=O)Nc1cccc(C#N)c1)n1nc(-c2ccccc2)c2c(c1=O)CCCC2 (stereo not drawn) | 20% (active)
COc1ccc(NC(=O)C2CCCN(C(=O)c3cnn(-c4ccc(F)cc4)c3-n3cccc3)C2)cc1 (stereo not drawn) | 47% (active)
O=C(NCc1ccco1)C1C2C3CCC(C3)C12 (stereo not drawn) | 77%
Cc1nc2ccn(Cc3cccs3)c(=O)c2cc1C(=O)N1CCN(c2ccccc2)CC1 | 83%
CCc1ccccc1NC(=O)Nc1nnc(N(C)Cc2ccccc2)s1 | 60%
COc1ccccc1C(=O)N(Cc1ccco1)Cc1ccccc1F | 60%
Cc1ccc2nc(SCC(=O)Nc3ccc(C#N)cc3)[nH]c2c1 | 64% (active)
CC(C)Cn1c(N2CCN(C(=O)Nc3ccc(Cl)cc3)CC2)nc2ccccc21 | 102%
CCN1CCN(C(c2ccccc2Cl)c2sc3nc(-c4ccco4)nn3c2O)CC1 (stereo not drawn) | 92%

SMILES | survival
Cc1ccc(S(=O)(=O)NCC2CCC(C(=O)NCCc3ccccc3)CC2)cc1 (stereo not drawn) | 81%
O=C(c1cccn2c(=O)c3cc(Cl)ccc3nc12)N1CCN(c2ccccc2F)CC1 | 76%
COc1ccccc1NC(=O)Cn1c(=O)n(Cc2ccccc2)c(=O)c2sc3ccccc3c21 | 68% (active)
CC(=O)Nc1cc(C(=O)NCc2ccc(C)cc2)ccc1Sc1ccc(C)cc1 | 96%
CCc1c(C)c2ccc(O)c(CN3CCN(c4ccc(OC)cc4)CC3)c2oc1=O | 55%
COC(=O)c1ccc([C@@H]2Nc3c(cccc3C(F)(F)F)[C@@H]3C=CC[C@@H]32)cc1 | -3% (active)
CN1CCN(C(=O)C2CCN(S(C)(=O)=O)CC2)CC1 | 83%
CCC(C)NC(=O)c1ccc(Cn2c(=O)c3cccn3c3cccnc32)cc1 (stereo not drawn) | 116%
Cc1cccc(-c2cc(NC(=O)C(C)(C)C)n(-c3ccccc3)n2)c1 | 99%
Cn1c(C=Nc2ccc(Cl)cc2)nc2ccccc21 | 83%
COc1ccc(CNC(=O)CN(c2ccc(C)cc2)S(=O)(=O)c2c(C)n[nH]c2C)cc1 | 85%
CCOc1ccc(C(=O)Nc2ccc3oc(-c4ccncc4)nc3c2)cc1 | 74%
CCCc1nnc(NC(=O)c2nc(S(=O)(=O)Cc3ccc(C)cc3)ncc2Cl)s1 | 47%
Cc1ccc(C(=O)c2oc3ccccc3c2NC(=O)c2cc(=O)c3ccccc3o2)cc1 | 57%
NC(=O)CSc1nc2cc3c(cc2c(=O)n1CCCCCC(=O)NCc1ccc2c(c1)OCO2)OCO3 | 81%
CC(C)Oc1ccc(C(=O)NCc2cccnc2)cc1 | 70%
CCOc1ccccc1C(=O)Nc1ccccc1 | 65%
COc1ccc(S(=O)(=O)n2nc(-c3ccco3)nc2NCc2ccc(OC)c(OC)c2)cc1 | 55%
COc1ccc(-n2c(=O)c3c4c(sc3n(CC(=O)N3CCCCC3C)c2=O)CCC4)c(OC)c1 (stereo not drawn) | 87%
Cc1ccc(CNC(=O)c2cc3c(=O)n4cccc(C)c4nc3s2)cc1 | 54% (active)
C=C(C)CSc1nc(-c2ccccc2)cc(-c2ccc(OC)cc2)c1C#N | 57%

SMILES | survival
Cc1ccc(NC(=O)CSc2ccc(-c3sc(-c4ccccc4)nc3C)nn2)cc1F | 25% (active)
CC1=Nc2cc(C(=O)N3CCCCC3)ccc2Sc2ccc(C)cc21 | 48%
Cc1ccc(/C=C/c2onc(C)c2S(=O)(=O)N2CCC(C(=O)N3CCC(N(C)C(C)C)CC3)CC2)cc1 | 67%
COC(=O)c1cc2oc3ccccc3c2n1Cc1ccc(Cl)cc1 | 76%
Cc1cc(C)cc(NC(=O)c2sc3nc(-c4cc5ccccc5oc4=O)[nH]c(=O)c3c2C)c1 | 43% (active)
COc1ccc(NC(=O)CSc2nnc(-c3nonc3NC(C)=O)n2C)cc1Cl | 55%
CCc1ccccc1NC(=O)NC(CC)Cn1nnc2ccccc2c1=O (stereo not drawn) | 61%
COC(=O)CNC(=O)Nc1cc(C(=O)NCc2ccc(C)cc2)ccc1N1CCCC1 | 76%
COc1ccc2sc(N(Cc3cccnc3)C(=O)c3ccco3)nc2c1 | -2% (active)
O=C(NC1CC(=O)N(c2ccccc2)C1)c1ccc(Br)o1 (stereo not drawn) | 87%
COC(=O)c1c(-c2ccc(Cl)cc2)noc1N1CCN(c2cccc(C)c2C)CC1 | 79%
Cc1ccc(Cn2c(=O)n(Cc3ccccc3)c(=O)c3oc4ccccc4c32)cc1 | 69%
Cc1ccc(-c2nnc(Nc3cccc(O)c3)c3ccccc23)cc1S(=O)(=O)N1CCCCC1 | 60%
Cn1c(=O)c2c(nc(SCC(=O)Nc3ccccc3F)n2Cc2ccc(Cl)cc2)n(C)c1=O | 80%
COc1ccc(C(=O)NCc2ccc3c(c2)CCN3C(C)=O)cc1OC | 83%
CCCNC(=O)CSc1c2c(nc3ccc(Cl)cc13)CCCC2 | 62%
COc1ccc2c(C)c(CCC(=O)NCCc3ccc(OC)c(OC)c3)c(=O)oc2c1 | 88%
Cc1ccc(-n2ncc3c(NCCc4ccccc4)ncnc32)cc1 | 87%
CC(C)(C)NC(=O)C1CCN(c2nc3ccccc3nc2C(F)(F)F)CC1 | 63%
O=C1C2=C(Nc3ccccc3SC2c2ccc(C(F)(F)F)cc2)c2ccccc21 (stereo not drawn) | 16% (active)
Cc1oc2ncn(CC(C)C)c(=O)c2c1C(=O)NCCCN1CCCCC1C (stereo not drawn) | 87%

From PubChem BioAssay AID463173 (ICCB-Longwood Screening Facility, Harvard Medical School, 2010)
